This note sets out measurements from article PMC4336329 (PLoS ONE, 2015).

The campaign covered roughly 310,000 compounds. About 14,000 (4.5%) showed an effect of 50% or more. Effects have a minus sign here. The entries come from a sample that favours strong results as a whole.
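Also: peak tail current of the secondary pulse compared with the same well before compound.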

Sequence of human ether-à-go-go-related gene (hERG) potassium channel (Q12809 whole entry, looked up): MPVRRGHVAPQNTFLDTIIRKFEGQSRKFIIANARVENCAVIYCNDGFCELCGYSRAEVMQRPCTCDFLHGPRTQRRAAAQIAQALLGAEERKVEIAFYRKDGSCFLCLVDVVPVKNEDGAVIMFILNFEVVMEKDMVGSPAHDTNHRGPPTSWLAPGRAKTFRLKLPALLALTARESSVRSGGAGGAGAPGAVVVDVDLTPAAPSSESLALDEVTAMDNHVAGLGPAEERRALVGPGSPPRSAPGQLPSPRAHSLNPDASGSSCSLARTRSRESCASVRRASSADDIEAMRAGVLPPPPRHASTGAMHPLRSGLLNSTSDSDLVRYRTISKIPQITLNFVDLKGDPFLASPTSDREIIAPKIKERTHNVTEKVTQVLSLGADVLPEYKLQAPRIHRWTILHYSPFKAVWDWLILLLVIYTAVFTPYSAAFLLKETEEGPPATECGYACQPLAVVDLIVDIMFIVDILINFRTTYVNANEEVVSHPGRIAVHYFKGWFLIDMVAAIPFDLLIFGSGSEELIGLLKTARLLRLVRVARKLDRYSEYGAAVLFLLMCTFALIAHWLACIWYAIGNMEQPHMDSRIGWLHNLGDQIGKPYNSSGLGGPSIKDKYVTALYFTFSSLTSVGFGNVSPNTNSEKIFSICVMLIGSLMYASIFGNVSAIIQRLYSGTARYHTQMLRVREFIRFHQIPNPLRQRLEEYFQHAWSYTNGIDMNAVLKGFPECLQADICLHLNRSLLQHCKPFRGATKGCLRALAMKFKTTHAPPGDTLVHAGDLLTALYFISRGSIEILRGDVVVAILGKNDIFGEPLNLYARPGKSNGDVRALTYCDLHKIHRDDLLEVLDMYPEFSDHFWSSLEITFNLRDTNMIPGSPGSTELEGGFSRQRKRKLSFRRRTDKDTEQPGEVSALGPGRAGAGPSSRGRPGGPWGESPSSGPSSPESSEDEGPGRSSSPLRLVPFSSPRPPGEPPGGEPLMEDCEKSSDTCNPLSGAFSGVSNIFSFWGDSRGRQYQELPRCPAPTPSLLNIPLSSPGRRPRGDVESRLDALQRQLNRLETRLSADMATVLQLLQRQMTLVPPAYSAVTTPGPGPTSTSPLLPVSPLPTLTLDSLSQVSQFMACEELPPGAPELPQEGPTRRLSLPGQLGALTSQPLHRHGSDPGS

This assay concerns the target human ether-à-go-go-related gene (hERG) potassium channel (human, UniProt Q12809). Briefly: primary screen, population patch clamp on CHO cells stably expressing hERG; higher = less effect of the substance.
Regarding `S=C(NCc1ccco1)Nc1ccccc1Cl`, the “hERG current change (%, negative = inhibition) at 10uM” value was -52%.

As for `COc1ccc2oc(C(=O)OCC(=O)N3CCCC(C)C3)c(C)c2c1` (stereo not shown), the “hERG current change (%, negative = inhibition) at 10uM” value is given as -39.4%.

For `C/C(=N\NC(=O)c1cccs1)C(C)(C)C`, the “hERG current change (%, negative = inhibition) at 10uM” value is 5.21%.

On to `COc1ccc(C)cc1-n1nnnc1SCC(=O)NC1CC1`, for which the “hERG current change (%, negative = inhibition) at 10uM” value is listed as 0.673%.

With `COc1ccc2nc(NS(=O)(=O)c3ccc(NC(C)=O)cc3)sc2c1`, the “hERG current change (%, negative = inhibition) at 10uM” value amounted to 14%.

Regarding `c1ccc(C2=Nn3c(nnc3-c3cccnc3)SC2)cc1`, the “hERG current change (%, negative = inhibition) at 10uM” value is reported as -25.4%.

With `O=c1[nH]c2ccc(Cl)cc2c(O)c1Cc1ccccc1`, the “hERG current change (%, negative = inhibition) at 10uM” value came out at 12.6%.

For `Cc1ccsc1/C=N/NC(=O)CNC(=O)c1ccc(S(=O)(=O)N2CCOCC2)cc1`, the “hERG current change (%, negative = inhibition) at 10uM” value is given as 2.86%.

Regarding `CC(C)(C)N1CC(OC(N)=O)C1`, the “hERG current change (%, negative = inhibition) at 10uM” value is given as 21%.

As for `CC[C@H](C)[C@H](NC(=O)[C@H](Cc1ccc(O)cc1)NC(=O)[C@@H](N)C(C)C)C(=O)N[C@@H](Cc1cnc[nH]1)C(=O)N1CCC[C@H]1C(=O)N[C@@H](Cc1ccccc1)C(=O)O`, the “hERG current change (%, negative = inhibition) at 10uM” value is recorded as 4.75%.

Turning to `Cc1cc(C)c(C)c(OCCNCc2ccccc2)c1.O=C(O)C(=O)O`, the “hERG current change (%, negative = inhibition) at 10uM” value is -5.47%.

Regarding `Cc1ccc(NC(=O)CCNC(=O)c2ccc([N+](=O)[O-])cc2)cc1C`, the “hERG current change (%, negative = inhibition) at 10uM” value was -0.694%.

As to `O=C(CNC(=O)c1cccs1)Nc1ccncc1`, the “hERG current change (%, negative = inhibition) at 10uM” value is listed as 8.67%.

As for `COc1cc(C(=O)Nc2nccs2)cc(OC)c1OC`, the “hERG current change (%, negative = inhibition) at 10uM” value was 3.55%.

On to `Cc1cccc(N(C(=O)c2csnn2)C(C(=O)NCc2ccccc2)c2ccc(C)o2)c1` (stereo not shown), for which the “hERG current change (%, negative = inhibition) at 10uM” value was -54.6%.

Take `Cc1ccc(CNC(=O)c2ccc(N3CCc4ccccc43)c([N+](=O)[O-])c2)cc1`: the “hERG current change (%, negative = inhibition) at 10uM” value was found to be 3.31%.

On to `O=c1oc2c(-c3cccc(F)c3)cc(O)cc2s1`, for which the “hERG current change (%, negative = inhibition) at 10uM” value is 8.45%.

For `COc1cccc(CNC(=O)CCNC(=O)N2CCn3c2nc2ccccc23)c1`, the “hERG current change (%, negative = inhibition) at 10uM” value is listed as -3.38%.

On to `CCN(CC)CCn1nc2c3c(cccc3c1=O)-c1ccccc1-2`, for which the “hERG current change (%, negative = inhibition) at 10uM” value is listed as -70.2%.

Consider `CC(=O)c1cccc(OCc2cc(C(=O)NC(C)Cc3cccnc3)no2)c1` (stereo not shown), for which the “hERG current change (%, negative = inhibition) at 10uM” value worked out at -6.23%.

For the compound `Cc1ccc(CSc2nc3ccncc3n2CC(=O)Nc2cc(C)cc(C)c2)cc1`, the “hERG current change (%, negative = inhibition) at 10uM” value is recorded as 7.38%.

As to `O=C1CCN(Cc2ccccc2)CCN1[C@H](CSc1ccccc1)Cc1ccccc1`, the “hERG current change (%, negative = inhibition) at 10uM” value is listed as -72.1%.

For the compound `O=C(c1cccc(S(=O)(=O)N2CCCC2)c1)N(Cc1ccco1)C1CCS(=O)(=O)C1` (stereo not shown), the “hERG current change (%, negative = inhibition) at 10uM” value is -21.8%.

For the compound `c1ccc2c(c1)NC(c1ccncc1)n1c-2nc2ccccc21` (stereo not shown), the “hERG current change (%, negative = inhibition) at 10uM” value is reported as -66.2%.

Consider `CCCCNC(=O)CSc1nnc(NC(C)=O)s1`, for which the “hERG current change (%, negative = inhibition) at 10uM” value was -10.6%.

Turning to `Cc1cccc(OCC(O)CN2CCN(S(=O)(=O)c3ccc(C)cc3C)CC2)c1` (stereo not shown), the “hERG current change (%, negative = inhibition) at 10uM” value is on record as -17.5%.

For the compound `CC(=C/c1ccccc1)/C=C1/SC(N2CCOCC2)=NC1=O`, the “hERG current change (%, negative = inhibition) at 10uM” value is -20.1%.

Consider `Cc1cnc(CN2CCc3c([nH]c4ccccc34)C2C2CCCCC2)[nH]1` (stereo not shown), for which the “hERG current change (%, negative = inhibition) at 10uM” value is recorded as -62.6%.

On to `O=C(Nc1ccc(Nc2ccccc2)cc1)c1c(Cl)cccc1Cl`, for which the “hERG current change (%, negative = inhibition) at 10uM” value turned out to be 12.3%.

Turning to `Cc1ccc(C)c(NS(=O)(=O)c2cc(C(=O)Nc3ccccc3-c3ccccc3)ccc2C)c1`, the “hERG current change (%, negative = inhibition) at 10uM” value is 18.2%.

As to `Cl.O=C(c1ccc(Cl)c(S(=O)(=O)N2CCCCCC2)c1)N1CCN(CCO)CC1`, the “hERG current change (%, negative = inhibition) at 10uM” value is listed as -34.4%.

Turning to `O=C(NCCc1csc(-c2cccnc2)n1)c1cccc(Cl)c1`, the “hERG current change (%, negative = inhibition) at 10uM” value is on record as -17.7%.

For the compound `Cc1c(C)c2ccc(OC(C)C(=O)NC3CC(C)(C)NC(C)(C)C3)cc2oc1=O` (stereo not shown), the “hERG current change (%, negative = inhibition) at 10uM” value came to 7.7%.

Consider `O=C(NCC1CCCO1)C(=O)N/N=C/c1c(F)cccc1Cl` (stereo not shown), for which the “hERG current change (%, negative = inhibition) at 10uM” value worked out at 8.04%.

Turning to `CCN(CC)CC(O)c1ccc(C2CCCC2)cc1.Cl` (stereo not shown), the “hERG current change (%, negative = inhibition) at 10uM” value is recorded as -63%.

Consider `Cc1ccccc1NC(=O)Nc1nc2ccc(S(C)(=O)=O)cc2s1`, for which the “hERG current change (%, negative = inhibition) at 10uM” value is recorded as -2.53%.

For `Cn1cc(-c2nnnn2-c2ccc(Cl)cc2)c(=O)c2ccccc21`, the “hERG current change (%, negative = inhibition) at 10uM” value is -69.3%.

`O=C(CO/N=C/c1ccc(Cl)cc1Cl)NNC(=O)c1ccc(Cl)cc1Cl`: the “hERG current change (%, negative = inhibition) at 10uM” value amounted to 3.17%.

Regarding `O=C(CC1NC(=O)NC1=O)Nc1ccccc1` (stereo not shown), the “hERG current change (%, negative = inhibition) at 10uM” value was -0.537%.

For the compound `O=C(c1ccc(S(=O)(=O)N2CCOCC2)cc1)N1CCN(c2ccc(F)cc2)CC1`, the “hERG current change (%, negative = inhibition) at 10uM” value was -5.3%.

With `CN(CCCNC(=O)c1cccn2c(=O)c3ccccc3nc12)Cc1ccccc1`, the “hERG current change (%, negative = inhibition) at 10uM” value was -74.1%.

In the case of `CCCn1nc(C(=O)NCCc2ccc(S(N)(=O)=O)cc2)c2ccccc2c1=O`, the “hERG current change (%, negative = inhibition) at 10uM” value is reported as -15.8%.

Take `COc1ccc(Br)cc1S(=O)(=O)N(CC(=O)N1CCN(C)CC1)c1ccccc1`: the “hERG current change (%, negative = inhibition) at 10uM” value is reported as -22.6%.
